Source: PubChem BioAssay AID652067 (The Scripps Research Institute Molecular Screening Center, 2013)
The whole screen tested about 370,000 compounds, of which about 5,400 (1.5%) were called active. The sample holds actives, similar compounds and a random draw of the others, so the mix is not that of the screen. Unmarked numbers belong to inactive results.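 Rule for the calls: active = activation above the mean of all tested compounds plus 3 SD (cut at about 5.5% in these data); inactive = the rest.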

system: DAF-12 nuclear receptor (Haemonchus contortus); experiment: hcDAF-12 driven luciferase reporter activation – cell-based, luminescence, HEK293, lit1-tk-luc reporter, primary screen (AID 652067); details: HEK293 hcDAF-12 lit1-tk-luc reporter, at 6.8 µM, hits give high values, 0% DMSO, 100% Δ7-dafachronic acid;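 note: 100% = response to 3 µM Δ7-dafachronic acid high control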

| SMILES | activation |
| --- | --- |
| CCCn1cc(SCC(N)=O)c2ccccc21 | 2.17% |
| COc1ccccc1C(=O)NC1CCCCN(C(C)C)C1=O (stereo not given) | 0.55% |
| C[C@H]1CN([C@@H](C)CO)C(=O)CCCn2nncc2CO[C@@H]1CN(C)C(=O)Nc1ccc(N2CCN(C)CC2)cc1 | -1.4% |
| CC(=O)c1ccc(N=C2SCCCN2C(=O)C2CCCCC2)cc1 | 1.46% |
| CC(=O)Nc1ccc(OC[C@@H](O)CN2CCC(C(O)(c3ccccc3)c3ccccc3)CC2)cc1 | -1.17% |
| O=C(NCc1cccs1)C1CCCN(S(=O)(=O)c2ccc([N+](=O)[O-])cc2)C1 (stereo not given) | -2.29% |
| Cc1c(Cl)cccc1NC(=O)Nc1ccc(C(=O)N2CCCC2)cc1 | -1.91% |
| O=C(NCCC1=CCCCC1)C1CCN(S(=O)(=O)c2ccc(Cl)s2)CC1 | -1.29% |
| Cc1ccc(SCCC(=O)NCc2ccccn2)cc1 | 0.97% |
| COC(=O)c1cc(C(=O)OC)cc(N2C(=O)CC(N3CCN(c4ccccc4)CC3)C2=O)c1 (stereo not given) | 0.25% |
| COC(=O)c1cc(S(=O)(=O)N2CCN(c3ccccc3C)CC2)cn1C | -0.73% |
| Cc1cc(O)c(Sc2ccccc2)c(=O)o1 | 0.75% |
| Brc1ccc2nc(N3CCCC3)sc2c1 | 9.08% (active) |
| O=C(NCc1ccccc1)[C@@H]1CCCN1C(=O)[C@H]1CCCN1C(=O)c1cccc(Cl)c1 | -0.09% |
| CCOc1ccccc1NC(=O)c1cccnc1 | -0.55% |
| COCCN1CCn2c(nc3cc(NS(C)(=O)=O)ccc32)C1 | 0.72% |
| Cc1nc(NC(=O)C(C)(C)C)sc1[N+](=O)[O-] | -0.38% |
| COc1ccc(NCc2nnc(SCc3ccccc3)n2-c2ccc(OC)cc2)cc1 | -1.98% |
| O=C(NCCCn1ccnc1)c1cc(Br)c(Br)s1 | -2.07% |
| COC(CNC(=O)[C@H](Cc1ccccc1)NC1(C(=O)NC2CCCCC2)CCCCC1)OC | 0.68% |
| O=C(CSc1nnc(-c2ccccn2)n1-c1ccccc1)Nc1ccc2c(c1)OCO2 | -1.02% |
| CCn1c(NC(=O)c2nn(C)cc2Br)nc2ccccc21 | -2.93% |
| Cc1ccc(N)cc1CN1CCN(c2ncc(Cc3ccccc3)cn2)CC1 | -1.34% |

| SMILES | activation |
| --- | --- |
| CN1CCN(CCNC(=O)Nc2ccccc2[N+](=O)[O-])CC1 | -0.05% |
| Cc1cccc(-c2nc3ccccc3c(=O)n2NC(=O)Cc2ccc(Cl)cc2)c1 | 6.73% (active) |
| CN(C)CCNC(=O)c1ccc(-c2cn3c(-c4ccc(Oc5ccccc5)cc4)cnc3cn2)cc1 | -0.28% |
| Nc1ccccc1/C=N\N=C/c1ccccc1N | 8.99% (active) |
| Fc1ccc2cnc(-c3ccccc3)cc2c1 | 6.9% (active) |
| O=C(COC(=O)/C=C/c1ccc(Cl)cc1)NC1CCS(=O)(=O)C1 (stereo not given) | -0.16% |
| CCOC(=O)C1(Cc2ccccc2)CCN(Cc2cn(C(C)=O)c3ccccc23)CC1 | 4.1% |
| O=C(O)Cn1cnc2c(NCc3ccccc3)ncnc21 | 0.95% |
| O=C(O)CCCC(=O)Nc1ccccc1-n1ccnc1 | -1.24% |
| CCCC[C@H]1C2CC(OC(=O)NCc3ccccc3)C(C2)[C@H]2CCCCN21 (stereo not given in full) | 0.87% |
| CC(=O)Nc1cccc(C(=O)OCC(=O)NCc2cc(C)c(O)c(C)c2)c1 | 1.87% |
| COc1cc2cc(CN(CCN3CCCC3)C(=O)Nc3ccccc3Cl)c(=O)[nH]c2cc1OC | -0.2% |
| O=C(Nc1cccnc1Cl)c1cc(-c2ccccc2O)on1 | 6.07% (active) |
| CCOC(=O)c1ccccc1NC(=O)COC(=O)CCC(=O)N1CCOCC1 | -0.53% |
| O=C(NCCOc1ccccc1)c1ccccc1F | 6.22% (active) |
| COC(=O)CC1CCc2cc(C)cc(C(CC(C)C)NC(=O)[C@H](CC(C)C)NC(=O)OCc3ccccc3)c2O1 (stereo not given in full) | -1.44% |
| COc1ccc(N2CCN(CCNS(=O)(=O)c3ccc([N+](=O)[O-])cc3)CC2)cc1 | -2.96% |
| COc1ccc(CC(=O)NCc2nnc(SCC(=O)Nc3nccs3)n2C)cc1 | -1.09% |
| Clc1ccc(-c2cc(-c3ccccn3)on2)c(Cl)c1 | 12.3% (active) |
| Cc1csc(NC(=O)CN2CCCCCC2)n1 | 0.84% |
| Cn1c(CNc2nc(-c3ccccc3)cs2)nnc1SCC(=O)c1ccccc1 | -0.8% |
| O=C(O)Cn1c(Cc2ccccc2)nc2ccccc21 | 0.35% |
| COC(=O)[C@]12C[C@H](CC(=O)NCc3ccc(OC)c(OC)c3)C(=O)N(Cc3ccccc3)C1=C[C@H](C(C)C)O[C@@H]2C1CC1 | -0.82% |

| SMILES | activation |
| --- | --- |
| Nc1ccc(C(=O)Nc2ccccc2N)cc1 | 10.3% (active) |
| O=C(NC1CCCCC1)C(c1cc2ccccc2o1)n1c(=O)c(-c2ccco2)nc2ccccc21 (stereo not given) | 9.06% (active) |
| COC(=O)C1=NN(c2ccccc2)C2C(=O)N(c3ccccc3OC)C(=O)C12 (stereo not given) | 9.57% (active) |
| FC(F)(F)c1cccc(NC(=S)OC2CCC23CCC(c2ccccc2)CC3)c1 (stereo not given) | -0.73% |
| O=C(c1cc(-c2ccccc2O)on1)N1CCCC1 | 7.33% (active) |
| N#Cc1nc(N)nc(N(c2ccccc2)c2ccccc2)n1 | -1.6% |
| O=C(Nc1cccc(F)c1)c1coc(=O)c(Br)c1 | 0.1% |
| CCc1ccc(CNC(=O)CCc2nc(-c3cccs3)no2)cc1 | 0.59% |
| COc1cccc(CN(C)C(=O)CC23CC4CC(CC(C4)C2)C3)c1OC | -1.43% |
| CS(=O)(=O)N(Cc1ccccc1Cl)c1ccc(C(=O)NCc2cccnc2)cc1 | -2.13% |
| Nc1[nH]c(/C=C2/CCCCC2n2[nH]c(=O)n(-c3ccccc3)c2=O)c(Cc2ccccc2)[n+]1Cc1ccccc1 (stereo not given) | -2.89% |
| C[C@@H]1CN([C@H](C)CO)C(=O)CCCn2cc(nn2)CO[C@H]1CN(C)C(=O)Nc1ccc(N2CCCCC2)cc1 | -1.32% |
| Cc1ccc(S(=O)(=O)NCCC(=O)Nc2cccc(S(N)(=O)=O)c2)cc1C | -1.34% |
| COc1cccc(C(O)Cc2nc3ccccc3n2C)c1OC (stereo not given) | -0.39% |
| Cc1cc(-c2ccccc2)n2nc(C)c(-c3ccccc3)c2n1 | -0.96% |
| COC(=O)C1=C(C)N(Cc2cccc(C(F)(F)F)c2)C(=NCc2cccc(C(F)(F)F)c2)NC1c1ccccc1C(F)(F)F (stereo not given) | -2.22% |
| Cc1c(Cl)cccc1NC(=O)NCc1ccc(C)n1C | 6.25% (active) |
| CCc1ccccc1NC(=O)CSc1nnc(-c2cccs2)o1 | 2.25% |
| Nc1ccc2[nH]c(=S)sc2c1 | 7.75% (active) |
| O=C(CNS(=O)(=O)c1ccccc1F)N1CCN(c2ccccn2)CC1 | -0.84% |
| CCOC(=O)c1ccc(-c2ccc3ncnc(N(C)Cc4sccc4C)c3c2)o1 | 0.56% |
| C=CCn1c(=NC(=O)c2cccs2)sc2cc(NC(C)=O)ccc21 | 6.19% (active) |
| O=C(CSc1nnc(COc2ccccc2)n1Cc1ccco1)c1ccc2ccccc2c1 | -2.67% |

| SMILES | activation |
| --- | --- |
| COC(=O)[C@]12C[C@H](CC(=O)NCc3ccccc3)C(=O)N(CCC3=CCCCC3)C1=C[C@H](C(C)C)O[C@@H]2C1CC1 | -1.01% |
| CCOC(=O)c1cc2n(c1N)-c1ccccc1C2=O | 6.53% (active) |
| CC(CCN1CCC(C(O)(c2ccccc2)c2ccccc2)CC1)Oc1ccc(C(F)(F)F)cc1 (stereo not given) | -0.22% |
| C[n+]1ccccc1C1CCCC/C1=N\Nc1ccc([N+](=O)[O-])cc1[N+](=O)[O-] (stereo not given) | 6% (active) |
| C/C(=N\NC(=S)Nc1ccc(C)cc1)c1cc2ccccc2o1 | -0.69% |
| COCc1cc(N2CCN(C(=O)OC(C)(C)C)C[C@@H]2C)ccc1N1CCN(Cc2ccccc2)[C@H](C)C1 | -1.75% |
| O=C(c1c[nH]c2ccccc12)N1CCC(Oc2cccnc2)CC1 | 1.45% |
| O=S1(=O)c2c(cccc2N2CCSCC2)Oc2ccccc2CN1Cc1cn(Cc2ccc(F)cc2)nn1 | -2.88% |
| CN(Cc1ccc(C(F)(F)F)cc1)C(=O)[C@H]1O[C@@H](n2cnc3c(N)ncnc32)[C@H](O)[C@@H]1O | -3.28% |
| CCOCc1nnc(NC(=O)CCC2CCCCC2)s1 | -1.11% |
| COc1cc2ccccc2cc1C(=O)Nc1ccccc1C | 10.1% (active) |
| c1ccc2c(CCN3CCNC[C@H]3Cc3cccc4ccccc34)cccc2c1 | -0.26% |
| CC(=O)N1C(=O)/C(=C2\SC(=S)N(NC(=O)c3ccc(O)cc3)C2=O)c2ccccc21 | 8.31% (active) |
| N[C@@H](Cc1ccccc1)C(=O)N1CCC(C(=O)NCC(=O)Nc2ccc(F)cc2)CC1 | 8.85% (active) |
| Cn1ncc([N+](=O)[O-])c1C(=O)Nc1cc(Cl)ccc1Cl | -1.09% |
| CCOc1ccc(C2c3[nH]c4ccccc4c3CCN2Cc2cccn2-c2ncccn2)cc1 (stereo not given) | 1.92% |
| Cc1ccsc1C(=O)N/N=C/c1ccc([N+](=O)[O-])cc1 | 6.15% (active) |
| O=C(O)c1c(NC(=O)N2CCCC2)sc2c1CCCC2 | -0.22% |
| N/C(Cc1ccc([N+](=O)[O-])cc1)=N\OC(=O)COc1ccc2ccccc2c1 | -2.58% |
| CCOC(=O)CNc1nc2ccccc2n2c(C)nnc12 | -0.04% |
| COc1cc(/C=C/C(=O)OCC(=O)NCCCc2ccccc2)ccc1O | -0.23% |
